Source: PubChem BioAssay
Inconclusive results are not listed. The source made the active and inactive calls. Unless noted, the limit is not given here; nearly all actives have AC50 up to about 26 µM.

Assays:
[1] = growth inhibition of DIPG glioma cells, dose response, cell-based, SU-DIPG-XVII, MIPE5.0, CellTiter-Glo, qHTS (AID 1347060); conditions: SU-DIPG-XVII viability, CellTiter-Glo ATP luminescence;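 as to AC50: cells exposed to compound for 48 hours before viability readout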
[2] = growth inhibition of DIPG glioma cells, dose response, cell-based, SU-DIPG-XIII, MIPE5.0, CellTiter-Glo, qHTS (AID 1347064; cut-off not given, nearly all actives have AC50 up to about 23 µM;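 as to AC50: cells exposed to compound for 48 hours before the viability read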); conditions: SU-DIPG-XIII viability, CellTiter-Glo ATP luminescence
[3] = viability loss in pontine glioma line – cell-based, SU-DIPG-XXV, MIPE5.0, CellTiter-Glo, qHTS, dose response (AID 1347065); conditions: CellTiter-Glo ATP luminescence;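 also: cells exposed to compound for 48 hours before ATP readout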
[4] = JHH-DIPG-1 glioma cell viability, MIPE5.0 library, CellTiter-Glo luminescence, qHTS (AID 1347067); conditions: JHH-DIPG-1 glioma viability, CellTiter-Glo ATP luminescence;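 also: cells exposed to compound for 48 hours before readout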
[5] = SU-DIPG-XXV glioma cell viability, MIPE5.0 library, qHTS (AID 1347068; cut-off not given, nearly all actives have IC50 up to about 30 µM;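 as to IC50: cells exposed to compound for 48 hours before viability readout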)

Row | SMILES | outcome [1] | outcome [2] | outcome [3] | outcome [4] | outcome [5] | AC50 [1] | AC50 [2] | AC50 [3] | AC50 [4] | IC50 [5]
1 | CCc1cccc2c3c([nH]c12)[C@@](CC)(CC(=O)O)OCC3 | inactive | inactive | inactive | inactive | inactive |  |  |  |  | 
2 | CCc1c(-c2ccccc2C)nc2c(C#N)c[nH]n2c1=O | inactive | inactive | inactive | inactive | inactive |  |  |  |  | 
3 | O=C1Cc2cc(C(=O)NC3C[C@H]4CC[C@@H](C3)N4S(=O)(=O)CC3CCN(CCCC(F)(F)F)CC3)c(Cl)cc2N1 (stereo not given in full) | inactive | inactive | inactive | inactive | inactive |  |  |  |  | 
4 | C=CC(=O)Nc1cccc(Oc2nc(Nc3ccc(N4CCN(C)CC4)cc3)nc3ccsc23)c1 |  |  |  |  |  | 8.33 µM (active) | 13.2 µM (active) | 9.34 µM (active) | 10.5 µM (active) | 0.59 µM (active)
5 | CCn1c(=O)c(-c2ccc(-c3cncs3)cc2Cl)cc2cnc(Nc3ccc(N4CCN(C)CC4)cc3)nc21 |  |  |  |  |  | 3.32 µM (active) | 8.33 µM (active) | 2.95 µM (active) | 5.25 µM (active) | 10.5 µM (active)
6 | Clc1cccc(-c2ccc(-c3nnc(CCCc4ccc5cccnc5n4)o3)cc2)c1 | inactive | inactive | inactive | inactive | inactive |  |  |  |  | 
7 | Cc1ccc(NC(=O)c2ccc(CN3CC[C@H](N(C)C)C3)c(C(F)(F)F)c2)cc1Nc1nccc(-c2cncnc2)n1 |  |  |  |  | inactive | 10.2 µM (active) | 14.4 µM (active) | 16.2 µM (active) | 11.5 µM (active) | 
8 | C[C@H](Nc1nc(N[C@H](C)C(F)(F)F)nc(-c2cccc(Cl)n2)n1)C(F)(F)F | inactive | inactive | inactive | inactive | inactive |  |  |  |  | 
9 | COc1cc2c(cc1OCCCN1CCCC1)N=C(N)C21CCC1 | inactive | inactive | inactive | inactive | inactive |  |  |  |  | 
10 | CC(C)(O)C1CCC(Nc2ccc3ncc(-c4cccc(C(F)(F)F)c4)n3n2)CC1 (stereo not given) |  |  |  |  |  | 7.42 µM (active) | 18.6 µM (active) | 13.2 µM (active) | 10.5 µM (active) | 8.33 µM (active)
11 | Cc1c(-c2c(-c3ccc(F)o3)sc3ncnc(O[C@@H](Cc4ccccc4OCc4ccnn4CC(F)(F)F)C(=O)O)c23)ccc(OCCN2CCN(C)CC2)c1Cl |  |  |  |  |  | 0.295 µM (active) | 6.61 µM (active) | 0.132 µM (active) | 3.32 µM (active) | 1.32 µM (active)
12 | Cc1[nH]cnc1CN1CCN(C(=O)N[C@@H](CC(C)C)C(=O)O)[C@@H](Cc2ccccc2)C1=O | inactive | inactive | inactive | inactive | inactive |  |  |  |  | 
13 | COc1ccc(Cl)cc1-c1cc(=O)[nH]c(=S)n1CC(N)=O | inactive | inactive | inactive | inactive | inactive |  |  |  |  | 
14 | CC(C)(C)C(=O)N1N=CC[C@H]1c1ccccc1 | inactive | inactive | inactive | inactive | inactive |  |  |  |  | 
15 | CS(=O)(=O)N1CCC(NC(=O)c2[nH]ncc2NC(=O)c2c(Cl)cccc2Cl)CC1 |  |  |  |  |  | 3.32 µM (active) | 4.17 µM (active) | 4.17 µM (active) | 4.17 µM (active) | 4.68 µM (active)
16 | Cn1cc(-c2ccc(S(=O)(=O)n3ccc(/C=C/C(=O)Nc4ccccc4N)c3)cc2)cn1 |  |  |  |  |  | 1.48 µM (active) | 3.32 µM (active) | 1.32 µM (active) | 1.86 µM (active) | 5.9 µM (active)
17 | CCCC1(CCC)CCC2(CCN(CCCN(CC)CC)C2)CC1 |  |  |  |  |  | 7.42 µM (active) | 4.17 µM (active) | 6.61 µM (active) | 3.72 µM (active) | 10.5 µM (active)
18 | C1=C/COCc2cc(ccc2OCCN2CCCC2)Nc2nccc(n2)-c2cccc(c2)COC/1 |  |  |  |  |  | 2.95 µM (active) | 2.95 µM (active) | 2.09 µM (active) | 4.17 µM (active) | 2.95 µM (active)
19 | CC(C)n1cc(-c2ccc3c(c2)N(C)CC3)c2c(NS(=O)(=O)c3ccn(C)n3)ccnc21 | inactive | inactive | inactive | inactive | inactive |  |  |  |  | 
20 | C=CC(=O)Nc1cc(N2CCN(CC)CC2)ccc1Nc1cc(N(C)C(=O)Nc2c(Cl)c(OC)cc(OC)c2Cl)ncn1 |  |  |  |  | inactive | 14.8 µM (active) | 14.8 µM (active) | 18.6 µM (active) | 20.9 µM (active) | 
21 | O=S(=O)(Nc1ccc(-c2cccnc2)c2cccnc12)c1cccc(C(F)(F)F)c1 |  |  |  |  | inactive | 11.8 µM (active) | 16.6 µM (active) | 14.8 µM (active) | 7.42 µM (active) | 
22 | OC1CCC(Oc2cccc3cnc(Nc4ccc5nc[nH]c5c4)nc23)CC1 (stereo not given) |  |  |  |  |  | 0.833 µM (active) | 2.09 µM (active) | 0.661 µM (active) | 1.32 µM (active) | 1.05 µM (active)
23 | Cn1ncc(Cl)c1-c1cc(C(=O)N[C@H](CN)Cc2ccc(F)c(F)c2)sc1Cl |  |  |  |  |  | 18.6 µM (active) | 2.35 µM (active) | 1.32 µM (active) | 16.6 µM (active) | 16.6 µM (active)
24 | COc1cc(-c2cn(C)c(=O)c3cnccc23)cc(OC)c1CN(C)C | inactive | inactive | inactive | inactive | inactive |  |  |  |  | 
25 | CC(=O)c1ccc2c(c1)c1cc(C(C)=O)ccc1n2CCNC(C)C |  |  |  |  |  | 2.95 µM (active) | 4.68 µM (active) | 3.32 µM (active) | 2.63 µM (active) | 5.9 µM (active)
26 | CN(C)C/C=C/C(=O)Nc1cccc(C(=O)Nc2cccc(Nc3ncc(Cl)c(-c4c[nH]c5ccccc45)n3)c2)c1 |  |  |  |  |  | 0.417 µM (active) | 0.332 µM (active) | 0.263 µM (active) | 0.468 µM (active) | 0.417 µM (active)

Row | SMILES | outcome [1] | outcome [2] | outcome [3] | outcome [4] | outcome [5] | AC50 [1] | AC50 [2] | AC50 [3] | AC50 [4] | IC50 [5]
27 | CN(C)Cc1ccc(S(=O)(=O)n2ccc(/C=C/C(=O)NO)c2)cc1 |  |  |  |  |  | 9.34 µM (active) | 5.9 µM (active) | 6.61 µM (active) | 9.34 µM (active) | 7.42 µM (active)
28 | O=C1CC[C@H](N2Cc3c(OCc4ccc(CN5CCOCC5)cc4)cccc3C2=O)C(=O)N1 | inactive | inactive | inactive | inactive | inactive |  |  |  |  | 
29 | CCS(=O)(=O)N1CCC([C@@H](C)n2c(C)c(C(=O)NCc3c(OC)cc(C)[nH]c3=O)c3ccccc32)CC1 | inactive | inactive | inactive | inactive | inactive |  |  |  |  | 
30 | Cc1cc(Oc2ccc3nc(COc4ccc(CC5SC(=O)NC5=O)cc4)n(C)c3c2)cc(C)c1N (stereo not given) | inactive | inactive | inactive | inactive | inactive |  |  |  |  | 
31 | NC[C@@](O)(c1ccc(Cl)cc1)c1ccc(-c2cn[nH]c2)cc1 | inactive |  |  |  |  |  | 18.6 µM (active) | 13.2 µM (active) | 26.3 µM (active) | 23.5 µM (active)
32 | CN1C(=O)[C@@H](NC(=O)c2cc(Cc3ccccc3)on2)COc2ccccc21 | inactive | inactive | inactive | inactive | inactive |  |  |  |  | 
33 | C=CC(=O)N1CC[C@@H](Oc2nc(Nc3ccc(N4CCC(N5CCN(C)CC5)CC4)cc3)c(C(N)=O)nc2CC)C1 |  |  |  |  |  | 1.15 µM (active) | 0.811 µM (active) | 0.91 µM (active) | 2.29 µM (active) | 4.56 µM (active)
34 | Cc1ccc(NC(=O)Nc2nnc(Sc3ncnc4cc(OCCCN5CCOCC5)ccc34)s2)cc1 |  |  |  |  | inactive | 2.95 µM (active) | 2.63 µM (active) | 1.86 µM (active) | 2.35 µM (active) | 
35 | NC(=O)/C(=C/n1cnc(-c2cc(C(F)(F)F)cc(C(F)(F)F)c2)n1)c1cncnc1 |  |  |  |  |  | 0.417 µM (active) | 2.09 µM (active) | 2.35 µM (active) | 11.8 µM (active) | 3.32 µM (active)
36 | Cc1ncc(NC(=O)c2cccc(C(F)(F)F)c2)cc1-c1cnc(OC2CCOCC2)c(N2CCOCC2)c1 |  |  |  |  |  | 9.34 µM (active) | 5.25 µM (active) | 14.8 µM (active) | 4.68 µM (active) | 18.6 µM (active)
37 | Nc1ncccc1-c1nc2ccc(-c3ccccc3)nc2n1-c1ccc(C2(N)CCC2)cc1 |  |  |  |  |  | 11.8 µM (active) | 4.17 µM (active) | 2.95 µM (active) | 5.9 µM (active) | 20.9 µM (active)
38 | CC(C)Nc1cc(-c2c[nH]c(C(=O)N[C@H](CO)c3cccc(Cl)c3)c2)c(Cl)cn1 |  |  |  |  |  | 1.48 µM (active) | 4.17 µM (active) | 3.32 µM (active) | 1.66 µM (active) | 14.8 µM (active)
39 | CN1C(=O)[C@@H](NC(=O)c2n[nH]c(Cc3ccccc3)n2)COc2ccccc21 | inactive | inactive | inactive | inactive | inactive |  |  |  |  | 
40 | CNC(=O)c1ccc(Nc2ncc(C(F)(F)F)c(NCc3nccnc3N(C)S(C)(=O)=O)n2)cc1 |  |  |  |  |  | 4.68 µM (active) | 5.25 µM (active) | 3.72 µM (active) | 4.68 µM (active) | 2.35 µM (active)
41 | c1ccc2c(-c3cnn4cc(-c5ccc(OCCN6CCOCC6)cc5)cnc34)ccnc2c1 |  |  |  |  | inactive | 12.9 µM (active) | 14.4 µM (active) | 9.1 µM (active) | 10.2 µM (active) | 
42 | C=C1C[C@H]2C=Nc3cc(OCCCOc4cc5c(cc4OC)C(=O)N4CC(=C)C[C@H]4C=N5)c(OC)cc3C(=O)N2C1 |  |  |  |  |  | 0.00186 µM (active) | 0.0209 µM (active) | 0.0166 µM (active) | 0.00372 µM (active) | 0.0742 µM (active)
43 | NC(CC1c2ccccc2Oc2ccccc21)(C(=O)O)C1CC1C(=O)O (stereo not given) | inactive | inactive | inactive | inactive | inactive |  |  |  |  | 
44 | CCC(=O)N1CCOc2c(cc(-c3cc(OC)cc(OC)c3)cc2C(=O)N[C@H]2CCCN(C)C2)C1 | inactive | inactive | inactive | inactive | inactive |  |  |  |  | 
45 | CN[C@@H](C)C(=O)N[C@H](C(=O)N1CCC[C@H]1C(=O)Nc1sc(-c2ncco2)nc1-c1ccccc1)C1CCCCC1 | inactive | inactive | inactive | inactive | inactive |  |  |  |  | 
46 | CNC(=O)CCc1cc(-c2ccc(-c3ccc(C(F)(F)F)cc3)cc2)n(-c2ccc(N3CCNCC3)cc2)n1 |  |  |  |  |  | 5.25 µM (active) | 7.42 µM (active) | 2.63 µM (active) | 3.72 µM (active) | 9.34 µM (active)
47 | NC(=O)c1ccccc1Nc1ccnc(Nc2cccc(O)c2)n1 |  |  |  |  |  | 2.63 µM (active) | 5.25 µM (active) | 1.32 µM (active) | 18.6 µM (active) | 4.68 µM (active)
48 | NS(=O)(=O)NCCNc1nonc1C(=Nc1ccc(F)c(Br)c1)NO | inactive | inactive | inactive | inactive | inactive |  |  |  |  | 
49 | COc1c(Nc2ncc(Cl)c(N[C@H]3[C@H](C(N)=O)[C@@H]4C=C[C@@H]3C4)n2)ccc2c1CCC(N1CCOCC1)CC2 (stereo not given in full) |  |  |  |  |  | 4.17 µM (active) | 4.17 µM (active) | 2.95 µM (active) | 8.33 µM (active) | 5.9 µM (active)
50 | CCCC(CCC)C(=O)Nc1ccn([C@@H]2O[C@H](CO)[C@@H](O)C2(F)F)c(=O)n1 |  | inactive | inactive | inactive | inactive | 4.68 µM (active) |  |  |  | 
51 | O=C(Nc1cnn2ccc(N3CCC[C@@H]3c3cc(F)ccc3F)nc12)N1CC[C@H](O)C1 | inactive | inactive | inactive | inactive | inactive |  |  |  |  | 
